Data: PubChem BioAssay

Test system: Wnt5a (protein binding on small-molecule microarray)
Assay: small molecules binding Wnt5a protein – biophysical, small-molecule microarray, 635/667 nm fluorescence, primary screen (AID 1142);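 also: fluorescence read at 667 nm with signal to noise per printed feature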
Conditions: 635 nm fluorescence, higher = more signal

**Q.** With `CCN1C(=O)[C@@H]2[C@H]3C(=CC[C@@H]2C1=O)C1(OCCCO1)[C@H]1O[C@H]1[C@H]3O` as the compound, how does the composite z-score read?
**A.** 0.36

**Q.** `CCOC(=O)[C@H](Cc1ccccc1)NC(=O)CCC1CC(OC(=O)NCCc2ccc(F)cc2)CC2(CCCC(COC(=O)NCCc3ccccc3OC)O2)O1` (stereo partly drawn) was tested. Which composite z-score did it give?
**A.** 0.359

**Q.** With `CCOC(=O)NN=C1C[C@@H](O)[C@@H](O)[C@@H]2[C@@H]3C(=O)N(c4cccc(Oc5ccccc5)c4)C(=O)[C@@H]3CC[C@H]12` as the compound, how does the composite z-score read?
**A.** 0.0643

**Q.** With `CCCCC#C[C@@H]1C=C[C@H](Oc2ccc(C(=O)OC)cc2)[C@@H](COC(=O)OCC)O1` as the compound, how does the composite z-score read?
**A.** 0.769

**Q.** For `CCCNC(=O)OC[C@H]1O[C@H](CCON=C(C)CCN2CCc3nc(CC)c(CC)cc3C2)C=C[C@@H]1Oc1ccc(OC)cc1`, which composite z-score is on record?
**A.** -0.0552

**Q.** How did the composite z-score turn out when `CCC1=NOC(CCC2CC(OC(=O)NCc3cccc4c3OCO4)CC3(CCCC(COC(=O)NCCc4ccccc4OC)O3)O2)C1` (stereo not drawn) was run?
**A.** 0.196

**Q.** `CO[C@@H]1COC(=O)CC=C[C@H](C)[C@H](OC)COC(=O)[C@H](C)NC(=O)CC=C[C@H]1C` was tested. Which composite z-score did it give?
**A.** -0.0631

**Q.** With `C#CCCCON=C1C[C@@H](O)[C@@H](O)[C@@H]2[C@@H]3C(=O)N(C(C)(C)C)C(=O)[C@@H]3CC[C@H]12` as the compound, how does the composite z-score read?
**A.** -0.19

**Q.** Which composite z-score does the source give for `CCOC(=O)[C@H](Cc1ccccc1)NC(=O)CCC1CC(OC(=O)NCc2ccc3c(c2)OCO3)CC2(CCCC(COC(=O)NCCC(C)C)O2)O1` (stereo partly drawn) here?
**A.** 0.403

**Q.** With `COC(=O)CC=C[C@@H](C)[C@@H](C=NO[C@H](C)c1cn([C@H](CO)Cc2ccccc2)nn1)NS(=O)(=O)c1ccc(C)cc1` as the compound, how does the composite z-score read?
**A.** -0.0374

**Q.** `CCN1C(=O)[C@H]2[C@H]3[C@H](O)[C@H](O)CC(=O)[C@@H]3CC[C@H]2C1=O` was tested. Which composite z-score did it give?
**A.** 0.0774

**Q.** `CCO[C@H](c1cc(OC)cc([N+](=O)[O-])c1OC)[C@H](C)C=CCC(=O)OC` was tested. Which composite z-score did it give?
**A.** -0.151

**Q.** Which composite z-score does the source give for `COC(=O)[C@H](C)NC(=O)CCC1CC(OC(=O)NCCc2ccc(F)cc2)CC2(CCCC(COC(=O)NCc3cccc(C(F)(F)F)c3)O2)O1` (stereo partly drawn) here?
**A.** 0.116

**Q.** `CCOC(=O)[C@H](CC(C)C)NC(=O)CCC1CC(OC(=O)NCc2ccc3c(c2)OCO3)CC2(CCCC(COC(=O)NCc3cccc(C(F)(F)F)c3)O2)O1` (stereo partly drawn) was tested. Which composite z-score did it give?
**A.** -0.194

**Q.** With `COC(=O)[C@H](C)NC(=O)CCC1CC(OC(=O)NCc2ccc3c(c2)OCO3)CC2(CCCC(COC(=O)NCc3cccc(C(F)(F)F)c3)O2)O1` (stereo partly drawn) as the compound, how does the composite z-score read?
**A.** -0.0362

**Q.** How did the composite z-score turn out when `C[C@@H](c1ccccc1)N1C(=O)[C@H]2[C@H]3[C@H](O)[C@H](O)CC(=NO[C@@H]4O[C@H](CO)[C@@H](O)[C@H](O)[C@H]4O)[C@H]3CC[C@H]2C1=O` was run?
**A.** 0.189

**Q.** `CCc1cc2c(nc1CC)CCN(CCC(C)=NO[C@H](C)c1cn([C@H](CO)Cc3ccccc3)nn1)C2` was tested. Which composite z-score did it give?
**A.** 0.167

**Q.** How did the composite z-score turn out when `O=C1C[C@@H](O)[C@@H](O)[C@@H]2[C@@H]3C(=O)N(Cc4ccccc4)C(=O)[C@@H]3CC[C@@H]12` was run?
**A.** 0.19

**Q.** `COc1ccc(O[C@H]2C=C[C@@H](c3ccccc3)O[C@@H]2CON=CC[C@@H]2C=C[C@H](OC(C)=O)[C@@H](COC(C)=O)O2)cc1` was tested. Which composite z-score did it give?
**A.** 0.0129

**Q.** For `Cc1ccc(S(=O)(=O)n2c3ccccc3c3nnc(C(=O)c4ccccc4)nc32)cc1`, which composite z-score is on record?
**A.** 0.19

**Q.** With `CCCNC(=O)OC[C@H]1O[C@H](CCON=C(C)CCC(=O)OC[C@H]2O[C@H](c3ccccc3)C=C[C@@H]2Oc2ccc(OC)cc2)C=C[C@@H]1Oc1ccc(OC)cc1` as the compound, how does the composite z-score read?
**A.** -0.109

**Q.** Which composite z-score does the source give for `COC(=O)CC=C[C@@H](C)[C@H](OCc1cccc(-c2ccccc2)c1)C1CCCCC1` here?
**A.** -0.106

**Q.** `O=C(NN=C1C[C@@H](O)[C@@H](O)[C@@H]2[C@@H]3C(=O)N(Cc4ccccc4)C(=O)[C@@H]3CC[C@@H]12)OCc1ccccc1` was tested. Which composite z-score did it give?
**A.** -0.0896

**Q.** Which composite z-score does the source give for `COc1ccc(COC(=O)NN=C2C[C@@H](O)[C@@H](O)[C@@H]3[C@@H]4C(=O)N(Cc5ccccc5)C(=O)[C@@H]4CC[C@H]23)cc1` here?
**A.** -0.419

**Q.** Which composite z-score does the source give for `COc1ccc(O[C@H]2C=C[C@@H](c3ccccc3)O[C@@H]2CON=C(C)CCC(=O)OC[C@H]2O[C@H](c3ccccc3)C=C[C@@H]2Oc2ccc(OC)cc2)cc1` here?
**A.** -0.874

**Q.** For `CCCNC(=O)OC[C@H]1O[C@H](CCON=Cc2ccc(C(=O)N3[C@H](c4ccc(C)cc4)[C@@H](C)CC[C@H]3C(=O)OC)cc2)C=C[C@@H]1Oc1ccc(OC)cc1`, which composite z-score is on record?
**A.** 0.157

**Q.** For `CCOC(=O)CCN1C(=O)[C@H]2[C@H]3[C@H](O)[C@H](O)CC(=NNC(=O)OCc4ccccc4)[C@@H]3CC[C@H]2C1=O`, which composite z-score is on record?
**A.** 0.109

**Q.** Which composite z-score does the source give for `C[C@@H](c1ccccc1)N1C(=O)[C@H]2[C@H]3[C@H](O)[C@H](O)CC(=NOCc4ccccc4)[C@H]3CC[C@H]2C1=O` here?
**A.** -0.0159
